These results are taken from PubChem BioAssay (Tox21).

The target in assay [1] is Thyrotropin receptor (Homo sapiens) (UniProt P16473). Nature of the assay: qHTS assay to identify small molecule agonists of the thyroid stimulating hormone receptor (TSHR) signaling pathway (AID 1224843; calls by dose curve; also: nearly all actives have a fitted effect of over 45% in size). In outline: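 HEK293 cells stably bearing the thyrotropin receptor were plated at 800 cells/well and challenged with compound (30 min, RT). Accumulated cAMP was quantified via cAMP-d2 competing for cryptate-tagged antibody.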
Background: Quantitative high-throughput screening tests each substance at several concentrations.

A short description of assay [2]: qHTS assay to identify small molecule agonists of the hypoxia (HIF-1) signaling pathway - cell viability counter screen (AID 1224844; calls by dose curve; also: nearly all actives have a fitted effect of over 50% in size). Put shortly: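 Multiplexed with the HRE beta-lactamase assay, this viability read used CellTiter-Glo luminescence (30 min, RT) on HRE-bla ME-180 cells treated 17 hrs with compounds in 0.5% dialyzed FBS medium.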
Assay [3] in a line: qHTS assay to identify small molecule agonists of the hypoxia (HIF-1) signaling pathway (AID 1224846; active = well fitted activation curve with a large enough effect in the signal ratio in the repeat runs, not every such curve was filed as active; the % refers to the signal ratio). Put shortly:
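Hypoxia-pathway activation was scored as increased beta-lactamase from an HRE-controlled reporter in ME-180 cells; plated at 2,000 cells per well with 0.5% dialyzed FBS, they were exposed 17 hrs to compounds and then given CCF4-AM.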

A short description of assay [4]: qHTS RealTime-Glo MT Cell Viability Assay in HepG2 cells - 24 hour (AID 1224867). Also: nearly all actives have a fitted effect of over 50% in size. In outline:
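Viability was tracked continuously by NanoLuc luminescence from prosubstrate reduced by living HepG2 cells, at successive time points over 40 h of compound exposure. Cells with reagent were preincubated 5 h at 37 °C before compound addition.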

Assay [5] can be described thus: qHTS RealTime-Glo MT Cell Viability Assay in HEK293 cells - 32 hour (AID 1224868). Also: top concentration of the series differs between compounds; nearly all actives have a fitted effect of over 50% in size. Put shortly:
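Viability tracked continuously by luminescence as live cells reduce a prosubstrate for NanoLuc; HEK293 cells preincubated 5 h, compound-treated at 37 C, and read at 0, 8, 16, 24, 32 and 40 h.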

Assay [6] in a line: A CellTox Green Cytotoxicity Assay to monitor cytotoxicity in HEK293 cells - 0 hour (AID 1224869). Also: nearly all actives have a fitted effect of over 50% in size. In outline:
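Seeding of HEK293 cells together with cytotoxicity dye preceded a 5 h incubation at 37 C/5% CO2. Test compounds in DMSO were then added and fluorescence monitored across 40 h.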

Assay [7] in a line: qHTS assay to identify small molecule agonists of H2AX - cell viability counter screen (AID 1224847; calls by dose curve; also: top concentration of the series differs between compounds; nearly all actives have a fitted effect of over 30% in size). Put shortly:
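Viability of CHO-K1 (wild type) cells after 3 hr compound exposure was measured by CellTiter-Glo luminescence.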

Assay [8] is described as follows: qHTS assay to identify small molecule agonists of H2AX (AID 1224845; active = well fitted activation curve with a large enough effect in the signal ratio in the repeat runs, not every such curve was filed as active; the % refers to the signal ratio). Put shortly:
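Phospho-H2AX Ser139 measured by HTRF (ex 320 nm; em 665 and 620 nm) after 24 hr antibody incubation. Compounds, 15 concentrations, 0.76% DMSO, were applied to CHO-K1 cells for 3hr at 37C before lysis.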

Assay [9] can be described thus: qHTS assay to identify small molecule antagonists of the estrogen related receptor (ERR) signaling pathway from Tox21 library (AID 1224848). Also: nearly all actives have a fitted effect of over 50% in size. Put shortly: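 Reading was by luminescence 30 min after ONE-Glo addition. Before that, ERR cells at 2,000 per well had rested 6 h at 37 C/5% CO2 and then received pin-tooled compounds in DMSO for 18 h at 37 C.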
Assay [10] can be described thus: qHTS assay to identify small molecule agonists of the estrogen related receptor (ERR) signaling pathway from Tox21 library (AID 1224849; calls by dose curve; also: nearly all actives have a fitted effect of over 15% in size). To be noted: ERR reporter cell line, ONE-Glo luciferase, 18 h; at 92.4 µM (top of the series) unless noted. Put shortly:
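Six hours post-seeding at 37 C/5% CO2, ERR cells receive DMSO-solubilised compounds; after 18 h at 37 C, ONE-Glo reagent is applied and luminescence recorded.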

Molecules are shown by their SMILES. Values without a mark were called inactive. Results filed as inconclusive are left out. Calls of active or inactive are those of the source. Unless noted, calls follow the shape of the dose curve; as a rule, active = well fitted curve in the direction sought with a large enough effect in the repeat runs; inconclusive = weak or mixed curves; inactive = no such curve, though single readings can be large; an effect the other way counts as inactive or inconclusive.
% is scaled to controls: 0 for no effect and ±100 for the full control effect.

Sequence of Thyrotropin receptor (Homo sapiens) (P16473 whole entry, looked up): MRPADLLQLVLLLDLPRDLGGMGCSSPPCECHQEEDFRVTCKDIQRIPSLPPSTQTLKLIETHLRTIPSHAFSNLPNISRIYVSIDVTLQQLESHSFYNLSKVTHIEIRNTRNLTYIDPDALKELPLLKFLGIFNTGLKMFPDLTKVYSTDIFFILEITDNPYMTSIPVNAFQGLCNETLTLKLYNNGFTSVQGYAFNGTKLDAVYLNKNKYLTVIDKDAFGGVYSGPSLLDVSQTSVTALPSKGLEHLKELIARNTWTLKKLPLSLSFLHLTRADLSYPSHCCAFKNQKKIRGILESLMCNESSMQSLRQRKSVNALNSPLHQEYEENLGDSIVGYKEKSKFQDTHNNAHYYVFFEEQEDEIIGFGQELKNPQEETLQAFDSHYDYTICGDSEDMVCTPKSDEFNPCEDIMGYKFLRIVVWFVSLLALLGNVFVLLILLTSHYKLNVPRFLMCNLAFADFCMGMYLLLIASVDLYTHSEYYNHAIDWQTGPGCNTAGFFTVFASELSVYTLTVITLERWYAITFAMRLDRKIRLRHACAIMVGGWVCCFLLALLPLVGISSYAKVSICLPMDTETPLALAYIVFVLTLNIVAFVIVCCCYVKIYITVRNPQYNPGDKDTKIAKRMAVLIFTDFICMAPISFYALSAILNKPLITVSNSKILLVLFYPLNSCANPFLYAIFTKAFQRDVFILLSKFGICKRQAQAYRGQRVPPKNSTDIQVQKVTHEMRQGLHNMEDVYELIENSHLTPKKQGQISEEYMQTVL

As for `N#CCN(CC#N)CCN(CC#N)CC#N`, the compound was classed as inactive in assay [1], in [3] and in assay [4]. The Potency entry in assay [2], in [5] and in assay [6] was “inactive” throughout.

In the case of `O=C1OC(=O)c2cc([N+](=O)[O-])ccc21`, the result in assay [1], in assay [3] and in assay [4] was inactive. Besides, the Potency entry in [2], in [7] and in assay [5] was “inactive” throughout.

Regarding `NC(=O)CCCCC1CCSS1` (stereo not given), the call in [1], in assay [8], in assay [3] and in assay [4] was inactive. Also, the Potency result in [7], in assay [5] and in assay [6] was “inactive” in each case.

Consider `C#CC(O)C(CC)CCCC` (stereo not given), for which the result in assay [1], in [3] and in [4] was inactive. Also, the Potency result in assay [2], in assay [5] and in [6] was “inactive” in each case.

Turning to `Cn1ccc2cc3c(cc21)CCN3C(=O)Nc1cccnc1`, the activation in assay [1] was 14.6% [at 19 µM]; in [3], -0.619% [at 15.8 µM]. Besides, the values for the activity change, negative = cytotoxicity in assay [2], in assay [7] and in [4] were -7.99% [at 15.8 µM], 1.26% [at 31.6 µM] and -2.41% [at 15.8 µM], respectively. The activity change, negative = cytotoxic in [5] is -7.77% [at 15.8 µM]. The cytotoxicity in [6] was -3.51% [at 15.8 µM].

For the compound `CC(C)[N+](C)(C)CC(O)COc1cccc2ccccc12` (stereo not given), the compound was called inactive in assay [1], in assay [3] and in assay [4]. The Potency entry in assay [2], in assay [7], in [5] and in assay [6] was “inactive” each time.

In the case of `OCc1ccccn1`, the compound was classed as inactive in assay [1], in [8], in assay [3] and in assay [4]. The Potency result in assay [7], in [9], in assay [5] and in [6] was “inactive” throughout. For the same compound, the activity change, positive = activation in [10] is 4.19% [at 42.5 µM].

As to `C=C(C)C(=O)NCCC[N+](C)(C)C`, the call in assay [1], in assay [3] and in assay [4] was inactive. Moreover, the Potency entry in [2], in assay [7] and in assay [5] was “inactive” throughout.

Consider `Cc1nc(-c2ccc(OCC(C)C)c(C#N)c2)sc1C(=O)O`, for which the call in assay [1], in assay [3] and in assay [4] was inactive. In addition, the Potency result in assay [2], in assay [9], in assay [5] and in assay [6] was “inactive” in each case. In assay [10], the activity change, positive = activation is 18.5% [at 42.5 µM] (active).

As to `Nc1ccc2cc(S(=O)(=O)O)ccc2c1`, the outcome in [1], in [3] and in assay [4] was inactive. The Potency entry in [2], in [7], in assay [5] and in assay [6] was “inactive” in each case.

With `O=C(O)c1cccc(C(=O)O)n1`, the result in assay [1], in [8], in assay [3] and in assay [4] was inactive. The Potency entry in [7], in [5] and in [6] was “inactive” throughout. Further, the activity change, positive = activation in [10] was 2.2%.

On to `OCC(CO)(CO)COCC(CO)(CO)CO`, for which the compound was called inactive in assay [1], in assay [8], in assay [3] and in [4]. Also, the Potency result in assay [7] and in assay [5] was “inactive” each time.

`NC(N)=NS(=O)(=O)c1ccc(N)cc1`: the compound was classed as inactive in assay [1] and in assay [4]. The Potency result in assay [2], in [5] and in assay [6] was “inactive” in each case.

With `CCC(=O)c1cccc(Cl)c1`, the call in assay [1], in assay [3] and in assay [4] was inactive. In addition, the Potency result in [2] and in assay [5] was “inactive” in each case.

Consider `CCCCCCCCCCCCCCCCCC(=O)OCCCCCCCCCCCCCC(C)C`, for which the outcome in [1], in assay [8], in assay [3] and in assay [4] was inactive. Also, the Potency entry in assay [7], in [5] and in assay [6] was “inactive” each time.

Take `CC1(C)OC(=O)Nc2ccc(Br)cc21`: the compound was classed as inactive in assay [1], in [8], in [3] and in [4]. For the same compound, the Potency entry in assay [7], in assay [5] and in [6] was “inactive” throughout.

`O=[N+]([O-])c1ccc(CCO)cc1`: the compound was called inactive in assay [1], in assay [3] and in assay [4]. In addition, the Potency result in assay [2] and in assay [5] was “inactive” throughout.

Consider `CCc1cc(S(=O)(=O)O)c2cc(C(C)C)cccc1-2`, for which the outcome in assay [1], in assay [3] and in [4] was inactive. Moreover, the Potency entry in [2], in [7], in assay [5] and in assay [6] was “inactive” throughout.

For the compound `CCOC(=O)Nc1ccc2c(c1)N(C(=O)CCN1CCOCC1)c1ccccc1S2`, the compound was classed as inactive in assay [1], in assay [8], in assay [3] and in assay [4]. In addition, the Potency result in assay [7] and in assay [5] was “inactive” each time.

For `O=C(CCOCCOCCOCCOCCC(=O)Nc1c(I)cc(I)c(C(=O)O)c1I)Nc1c(I)cc(I)c(C(=O)O)c1I`, the compound was called inactive in assay [1], in assay [3] and in [4]. Also, the Potency entry in assay [2], in [7], in assay [5] and in assay [6] was “inactive” each time.

As to `CC(C)(C)OC(=O)N1C[C@@H](F)C[C@H]1C(=O)O`, the call in assay [1], in assay [3] and in assay [4] was inactive. Besides, the Potency entry in assay [2] and in assay [5] was “inactive” each time.

Take `CC1=CC(=O)CCC1`: the call in [1], in assay [8], in [3] and in assay [4] was inactive. The Potency entry in [7] and in assay [5] was “inactive” each time.

With `N#CCc1ccccc1[N+](=O)[O-]`, the outcome in assay [1], in [8], in [3] and in [4] was inactive. Also, the Potency entry in assay [7], in assay [5] and in [6] was “inactive” throughout.

Consider `CO[Si](OC)(OC)OC`, for which the call in [1], in assay [3] and in assay [4] was inactive. Moreover, the Potency result in assay [2], in assay [7] and in [6] was “inactive” each time.

For the compound `C[C@H]1O[C@@H](n2cc(F)c(=O)[nH]c2=O)[C@H](O)[C@@H]1O`, the compound was classed as inactive in assay [1] and in [4]. In addition, the Potency result in assay [2], in [7], in assay [9] and in assay [5] was “inactive” each time. Moreover, the activity change, positive = activation in assay [10] was 2.35% [at 42.5 µM].

Regarding `Cc1ccccc1Br`, the compound was called inactive in assay [1], in assay [3] and in assay [4]. Further, the Potency result in [2], in assay [5] and in assay [6] was “inactive” in each case. Further, the activity change, positive = activation in [10] was -0.692%.
